FLuc counter = inhibits or activates purified firefly luciferase, miR-21 counter-screen; P08659; purified FLuc, Km substrates, luminescence inhibition; Potency, µM (doses to about 57.5 µM), without a hit: top-dose activity change, negative = inhibition, actives largely listed as inhibitors; 360,000 tested, 6.9% active; AID 588342;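 note: plate controls were vehicle for no effect and reference inhibitor for full effect; nearly all actives have a fitted effect of over 55% in size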
Target sequence (P08659 whole entry, looked up): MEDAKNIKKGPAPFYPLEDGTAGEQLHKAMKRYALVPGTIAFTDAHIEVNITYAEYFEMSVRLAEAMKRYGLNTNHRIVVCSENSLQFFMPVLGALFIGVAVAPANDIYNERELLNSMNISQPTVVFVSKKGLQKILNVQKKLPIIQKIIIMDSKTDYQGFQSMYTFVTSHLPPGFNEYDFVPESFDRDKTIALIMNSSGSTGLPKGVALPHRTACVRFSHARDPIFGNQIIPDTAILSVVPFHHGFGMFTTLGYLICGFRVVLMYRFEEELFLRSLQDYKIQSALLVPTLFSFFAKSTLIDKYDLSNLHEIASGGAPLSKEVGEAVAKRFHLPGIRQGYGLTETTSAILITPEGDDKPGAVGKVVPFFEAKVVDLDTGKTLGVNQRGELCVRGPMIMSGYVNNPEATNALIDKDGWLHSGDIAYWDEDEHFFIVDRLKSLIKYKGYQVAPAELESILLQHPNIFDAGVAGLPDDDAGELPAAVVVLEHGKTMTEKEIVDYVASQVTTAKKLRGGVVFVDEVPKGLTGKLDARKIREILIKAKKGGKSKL
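Purified P. pyralis luciferase, 10 nM final, with Km-level 10 uM D-luciferin and 10 uM ATP in 50 mM Tris acetate pH 7.5, 10 mM Mg acetate, 0.01% Tween-20, 0.05% BSA; 6-point qHTS titration about 60 µM downward; luminescence read.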
Luc counter = Kinase-Glo luciferase inhibition (counter-screen). Kinase-Glo luciferase, ATP luminescence, 8 min. Q27757. Potency, µM (series often up to 38.3 µM), inactives show top-dose activity change, negative = inhibition, actives largely listed as inhibitors. 200,000 tested, 0.28% active. AID 1379; note: % is set by controls: 0 for no effect and ±100 for the full control effect; nearly all actives have a fitted effect of over 60% in size
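Recombinant Kinase-Glo luciferase, 10 uM ATP (linear range), luciferin; imidazole pH 7.2 / KCl / MgCl2 / Tween / BSA buffer; 8 min RT; luminescence.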
Rab9 prom act = activators of Rab9 promoter | Huh7 Rab9 promoter-luciferase reporter, luminescence, 24 h | Potency, µM (top dose mostly 9.22 µM), inactives show at the highest dose activation, negative = inhibition, most hits filed as activators | 320,000 tested, 2.8% active; note: % of control where 0% means no effect; nearly all actives have a fitted effect of over 60% in size
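Huh7 reporter line, Rab9 promoter upstream of luciferase. Compound exposure 24 h at 37 °C in reduced-serum medium with 10% FBS. Read-out: luminescence.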
SMN2 splice enh = enhancers of SMN2 splice variant expression. 210,000 tested, 2.8% active. Potency, µM (top dose mostly 46.1 µM), for the others: at the top dose activity change, positive = activation, actives largely listed as activators. HEK293 SMN2-luciferase splicing reporter, luminescence, 30-36 h. AID 1458; note: % of control where 0% means no effect; nearly all actives have a fitted effect of over 55% in size
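HEK293 cells carry an SMN2 minigene-luciferase reporter in which exon 7 inclusion puts luciferase in frame. Cells were seeded at 2000 cells/well, attached for 10-12 hours, then exposed to compounds for 30-36 hours at 37C before ONE-Glo luminescence.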
ELG1 genotoxic = induces genotoxicity in HEK293T cells with luciferase-tagged ELG1; 330,000 tested, 1.3% active; AID 504466; HEK293T ELG1-luciferase reporter, luminescence, 16 h; Potency, µM (top dose mostly 46 µM), without a hit: at the top dose activity change, positive = activation, actives largely listed as activators; note: % of control where 0% means no effect; nearly all actives have a fitted effect of over 60% in size
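Quantitative HTS format in 1536-well plates. HEK293T ELG1-luciferase reporter cells receive test compound and are incubated 16 hr at 37 °C, 5% CO2; ONE-Glo added, 30 min room temperature, then luminescence read.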
NPC1 prom act = NPC1 promoter activation; Huh7 NPC1 promoter luciferase reporter, 24 h; Potency, µM (highest dose often 9.22 µM), inactives show at the top dose activation, hits mostly activators; 320,000 tested, 2.4% active; note: % of control where 0% means no effect; nearly all actives have a fitted effect of over 60% in size
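Stably transfected Huh7 (NPC1 promoter→luciferase), 1500 cells/well in Opti-MEM + 10% FBS, 2 h settle, then compound 24 h at 37 °C. Luminescence after 10 min with Amplite reagent.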
Numbers without * were called inactive; ? = inconclusive; · = not tested or not shown; [ ] = remark or other dose. Shown are actives, neighbours in structure and some others; about 7.4% of the full set was active somewhere. Calls come from the whole dose curve; as a rule, active = well fitted curve in the direction sought with a large enough effect; inconclusive = small, poorly fitted or top-dose-only effect, or another doubt; inactive = no such curve, though single readings can be large; an effect the other way counts as inactive or inconclusive. Potency is the fitted concentration of half-maximal effect.

SMILES	FLuc counter	Luc counter	Rab9 prom act	SMN2 splice enh	ELG1 genotoxic	NPC1 prom act
O=c1[nH]c2ccccc2c2nc3ccccn3c12	17µM*	-16%	?	14%	?	?
CC(C)(C)c1ccc(C(=O)NC(=S)Nc2ccc(N3CCOCC3)cc2)cc1	-9%	-3%	-4%	2.8µM*	11%	-7%
Cc1cccc(NC(=O)c2cnn3c2NC(=C2CC2)C=C3C(F)F)n1	4%	·	·	·	·	·
O=C1OCCC1Sc1nnnn1-c1ccc(Cl)cc1 (stereo not given)	11µM*	·	-2%	·	0%	-4%
Cc1csc2nc(NC(=O)c3ccccc3)sc(=O)c12	4.3µM*	·	18%	·	?	0%
CCC(=O)N1CCc2cc(Br)cc(S(=O)(=O)CCC(=O)N(CC)Cc3ccccc3)c21	1%	·	·	-8%	·	·
CSc1ccccc1OCc1cc(C(=O)N(C)C(C)c2ccccn2)no1 (stereo not given)	3%	·	0%	·	0%	-3%
Fc1ccccc1-c1csc(-c2cccnc2)n1	15µM*	·	?	·	?	?
CCCn1cc(NC(=O)c2cc(-c3ccccc3)on2)cn1	13µM*	-1%	?	23%	23µM*	18%
CSC(=[SH+])N=N/C(=C1/C=CC=CN1)c1ccccn1.[Cu][Br]	·	-2%[7.66 µM]	·	-54%[9.22 µM]	·	·
CN(C)C(=O)c1ccc(NC(=O)CSc2nnc(-c3ccc4c(c3)OCO4)o2)cc1	1%	·	0%	·	7%	7%
CCCN(CCC)C(=O)Cn1c(=O)n(-c2ccc(CC)cc2)c(=O)c2c3c(sc21)CCC3	-9%	·	·	2%	·	·
O=C(/C=C1\NCC2c3ccccc3CCN2C1=O)c1ccccc1 (stereo not given)	1.2µM*	-10%	3.5µM*	2.8µM*	-2%	4µM*
Fc1ccc(-n2nnc(-c3cccnc3)n2)cc1	15µM*	·	3.2µM*	·	?	?
CCOC(=O)c1c(C)[nH]c(C)c1S(=O)(=O)NCC(=O)Nc1cccc(SC)c1	-9%	·	·	·	·	·
CCOc1ccc(C(=O)Nc2nc3ccccc3[nH]2)cc1OCC	?	-1%	21%	-39%	-7%	9%
S=C(NCCc1ccc(Cl)cc1)NC1CCCCC1	19µM*	·	?	·	-7%	4µM*
Cc1ccc(Cl)cc1-n1nnc(-c2nsc(NC(=O)c3ccccc3Cl)n2)c1C	12µM*	·	·	-25%	·	·
CC(=O)Nc1ccc(S(=O)(=O)N2CCc3nc(-c4ccccc4)c4c(c3C2)CO[C@@H](C)C4)cc1	·	-10%[7.66 µM]	·	-1%[9.22 µM]	·	·
CCNC(=S)Nc1ccc(NC(=O)c2ccccc2O)cc1	12µM*	·	-1%	·	0%	15%
COc1ccc(NC(=O)n2nc(OC(=O)c3cccs3)cc2N)cc1	17µM*	·	13%	·	?	12%
O=C(/C=C/c1ccc(F)cc1)c1ccc(N2CCOCC2)cc1	1.2µM*	·	26%	·	4%	6%
CCCCCCCCCCCCOCC1CO1 (stereo not given)	·	·	·	-5%	·	·
CCc1ccc(NC(=O)CSc2nc3ccsc3c(=O)n2C(C)CC)cc1 (stereo not given)	-2%	·	·	·	·	·
COc1ccc(-c2cc(C(F)(F)F)nc(SCC(=O)NC(C)c3ccccc3)n2)cc1 (stereo not given)	-1%	·	·	-7%	·	·
Cn1c(C(=O)N2CCc3ccccc3C2)cc2oc3ccccc3c21	11µM*	1%	?	22µM*	?	27%
O=C(Nc1ccc(Cl)c(C(F)(F)F)c1)c1cc2nc(-c3ccc4c(c3)OCO4)cc(C(F)(F)F)n2n1	-2%	·	·	0%	·	·
CCOc1ccc(/C=N/NC(=O)c2ccc(CSc3nc4ccccc4[nH]3)cc2)cc1	6.7µM*	-2%	12%	-7%	-2%	4%

Compound activity (PubChem BioAssay)
